In PubChem BioAssay (NCATS):
Results filed as inconclusive are left out. The source made the active and inactive calls. Calls come from the whole dose curve; as a rule, active = well fitted curve in the direction sought with a large enough effect; inconclusive = small, poorly fitted or top-dose-only effect, or another doubt; inactive = no such curve, though single readings can be large; an effect the other way counts as inactive or inconclusive.

Experiments:
[1] = Cell Viability - LYMP2-003 (AID 965);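 note: cells exposed to compounds for 24 h before reading; nearly all actives have a fitted effect of over 50% in size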
Method in brief: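 Acute cytotoxicity is scored as a concentration-dependent drop in intracellular ATP, measured by luciferase luminescence in human lymphoblastoid cells treated for 24 hours at 37 C. AC50 values derive from Hill-equation modelling.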

[2] = Cell Viability - LYMP2-004 (AID 966); note: nearly all actives have a fitted effect of over 65% in size
Method in brief: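 Luminescent ATP read-out (CellTiter-Glo, 30 min RT) after 24 hr compound exposure at 37 C; 2500 lymphoblastoid cells/well, complete medium. Decrease in ATP = cytotoxicity; AC50 from standard Hill model.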

[3] = Cell Viability - LYMP2-009 (AID 968); note: series mostly up to about 92 µM; nearly all actives have a fitted effect of over 55% in size
[4] = Cell Viability - LYMP2-011 (AID 969);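 note: cells exposed to compound for 24 hours; nearly all actives have a fitted effect of over 60% in size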
Method in brief: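 Luminescent ATP read-out (CellTiter-Glo, 30 min RT) after 24 hr compound exposure at 37 C in human lymphoblastoid cells, 2500 cells/well. Decreasing ATP indicates cytotoxicity; AC50 from standard Hill fit.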

[5] = Cell Viability - LYMP2-013 (AID 970); note: series mostly up to about 92 µM; nearly all actives have a fitted effect of over 55% in size
Method in brief: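 CellTiter-Glo luminescence (cellular ATP) read after 30 min at RT. Cells: human lymphoblastoid line, 2500/well, 24 hr compound exposure at 37 C. Tetraoctylammonium bromide positive control; AC50 via standard Hill fit of qHTS titrations.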

[6] = Cell Viability - LYMP2-015 (AID 971); note: nearly all actives have a fitted effect of over 55% in size
Method in brief: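 qHTS cytotoxicity: 2500 cells/well, 5 hr 37 C, compound 24 hr 37 C, CellTiter-Glo 30 min RT, luminescence. Loss of ATP = toxicity; AC50 via standard Hill fit.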

[7] = Cell Viability - LYMP2-017 (AID 972);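 note: series mostly up to about 92 µM; cells exposed to compound for 24 hours at 37 °C; nearly all actives have a fitted effect of over 55% in size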
Method in brief: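 Luminescent ATP read-out (CellTiter-Glo, 30 min RT) reports viable cell number. Cells: human lymphoblastoid line, 2500 per well, 5 hr preincubation, 24 hr compound exposure at 37 C. AC50 is derived from qHTS concentration-response data using the standard Hill model.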

[8] = Cell Viability - LYMP2-023 (AID 975)
Method in brief: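 CellTiter-Glo luminescence after 30 min at room temperature; decrease in intracellular ATP reflects toxicity. Cells: human lymphoblastoid line, 2500/well, 24 hr compound exposure at 37 C. AC50 fitted to standard Hill equation from concentration-response.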

[9] = Cell Viability - LYMP2-025 (AID 976); note: series mostly up to about 92 µM
Method in brief: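 CellTiter-Glo luminescence (cellular ATP) after 24 h compound exposure at 37 C; LYMP2-025 human lymphoblastoid cells, 2500/well, complete medium. Tetraoctylammonium bromide positive control. AC50 by Hill equation fit of qHTS concentration-response.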

[10] = Cell Viability - LYMP2-002 (AID 977); note: series mostly up to about 92 µM
Method in brief: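 In this qHTS viability screen, 2500 human lymphoblastoid cells per well receive compound for 24 hr at 37 C, and luciferase-based ATP luminescence gives the viability signal. Tetraoctylammonium bromide serves as positive control.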

[11] = Cell Viability - LYMP2-006 (AID 978);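 note: series mostly up to about 92 µM; cells exposed to compound for 24 hours; nearly all actives have a fitted effect of over 60% in size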
Method in brief: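 Concentration-dependent loss of intracellular ATP in a human lymphoblastoid line after 24 hr treatment at 37 C was measured by CellTiter-Glo luminescence, with AC50 values obtained from standard Hill-equation modelling.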

[12] = Cell Viability - LYMP2-007 (AID 979);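 note: cells exposed to compound for 24 h before reading; nearly all actives have a fitted effect of over 60% in size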
Method in brief: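 qHTS cytotoxicity: 2500 cells/well, 5 hr 37 C settle, compound 24 hr 37 C, CellTiter-Glo 30 min RT, luminescence. Decrease in ATP = toxicity. AC50 by standard Hill equation; tetraoctylammonium bromide positive control.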

[13] = Cell Viability - LYMP2-008 (AID 980); note: nearly all actives have a fitted effect of over 60% in size
Method in brief: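 Luminescent ATP read-out (CellTiter-Glo, 30 min RT) after 24 hr compound exposure at 37 C of human lymphoblastoid cells in complete medium. Decrease in ATP taken as cytotoxicity; AC50 derived by standard Hill fit of qHTS concentration-response data.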

[14] = Cell Viability - LYMP2-012 (AID 982)
[15] = Cell Viability - LYMP2-014 (AID 983); note: series mostly up to about 92 µM; nearly all actives have a fitted effect of over 50% in size
Method in brief: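 2500 cells/well, 5 hr 37 C; cpd 24 hr 37 C, complete medium; CellTiter-Glo 30 min RT, luminescence; ATP loss = toxicity; AC50 via Hill eqn; tetraoctylammonium bromide positive control.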

[16] = Cell Viability - LYMP2-016 (AID 984)
Method in brief: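 Acute toxicity in a Coriell human lymphoblastoid line is scored as loss of intracellular ATP over 24 h of treatment in complete medium. CellTiter-Glo signal is fitted across concentrations with the Hill equation to give AC50.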

[17] = Cell Viability - LYMP2-018 (AID 985); note: nearly all actives have a fitted effect of over 50% in size
Method in brief: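 2500 cells/well; 5 hr 37 C; cmpd 24 hr 37 C, complete medium; CellTiter-Glo 30 min RT; luminescence. Tetraoctylammonium bromide positive control. AC50 via Hill fit.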

[18] = Cell Viability - LYMP2-020 (AID 986)
Method in brief: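 qHTS, 2500 cells/well; 5 hr then 24 hr compound exposure, 37 C; CellTiter-Glo luminescence after 30 min RT; ATP decrease taken as cytotoxicity; AC50 via Hill equation; tetraoctylammonium bromide positive control.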

[19] = Cell Viability - LYMP2-026 (AID 989); note: nearly all actives have a fitted effect of over 50% in size
Method in brief: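 qHTS cytotoxicity: 2500 cells/well, 5 hr 37 C, compound 24 hr 37 C, CellTiter-Glo 30 min RT, luminescence. Tetraoctylammonium bromide positive control. AC50 via standard Hill fit.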

[20] = Cell Viability - LYMP1-002 - Assay at 24 hr (AID 993)
Method in brief: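 CellTiter-Glo luminescence (intracellular ATP) after 24 h compound exposure, 37 C, in LYMP1-002 human lymphoblastoid cells; decreased ATP taken as cytotoxicity. AC50 from standard Hill fit of concentration-response curves.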

Measured: outcome

C[C@@H]1C[C@H]2[C@@H]3CCC4=CC(=O)C=C[C@]4(C)[C@@]3(F)[C@@H](O)C[C@]2(C)[C@@]1(O)C(=O)CO
inactive: all assays above
